Pol beta inh: DNA polymerase beta (human) inhibition; Potency, µM (doses to about 114 µM), for the others: at the highest dose activity change, negative = inhibition, usual class: inhibitors; AID 485314; 340,000 compounds, 1.3% hits; Pol beta primer extension/strand displacement, fluorescence kinetic; further: potency means the concentration at half of the fitted maximal effect; on the % scale 0 is the no-effect control and ±100 the full control effect
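Curves were derived by four-parameter Hill fits of normalized qHTS data. The kinetic fluorescent primer-extension read was taken at 0 and 10 min after 50 nM substrate, following a 15 min room-temperature preincubation of 10 nM enzyme with compounds.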
WRN helicase inh: WRN helicase (human) inhibition; WRN helicase unwinding, fluorescent forked duplex, kinetic; Potency, µM (series often up to 114 µM), for inactives: top-dose activity change, negative = inhibition, actives largely listed as inhibitors; 360,000 compounds, 0.46% hits; AID 651768; further: potency means the concentration at half of the fitted maximal effect; on the % scale 0 is the no-effect control and ±100 the full control effect; nearly all actives have a fitted effect of over 55% in size
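Enzyme (20 nM final) and test compound sit together 15 min at room temperature before substrate addition. Substrate is a single-forked duplex oligonucleotide (100 nM) labelled with fluorophore and quencher, with 2 mM ATP; helicase unwinding raises red fluorescence, read kinetically.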
Pol eta inh-1: DNA polymerase eta (human) inhibition. Q9Y253. AID 588591. recombinant Pol eta, fluorescent DNA replication assay. 390,000 compounds, 1.2% hits. Potency, µM (highest dose often 114 µM), without a hit: top-dose activity change, negative = inhibition, most hits filed as inhibitors; further: potency means the concentration at half of the fitted maximal effect; on the % scale 0 is the no-effect control and ±100 the full control effect
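Fluorescent replication assay: 50 nM final substrate added after a 15 min room-temperature compound preincubation with 10 nM enzyme. Signal taken at 0 min and again at 10 min.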
Pol kappa inh-1: DNA polymerase kappa (human) inhibition; AID 588579; 400,000 compounds, 0.53% hits; Q9UBT6; purified Pol kappa, fluorescent DNA synthesis assay, 10 min; Potency, µM (titrated, usually from 107 µM), without a hit: at the highest dose activity, negative = inhibition, actives largely listed as inhibitors; further: potency means the concentration at half of the fitted maximal effect; on the % scale 0 is the no-effect control and ±100 the full control effect
Target sequence (Q9UBT6 whole entry, looked up): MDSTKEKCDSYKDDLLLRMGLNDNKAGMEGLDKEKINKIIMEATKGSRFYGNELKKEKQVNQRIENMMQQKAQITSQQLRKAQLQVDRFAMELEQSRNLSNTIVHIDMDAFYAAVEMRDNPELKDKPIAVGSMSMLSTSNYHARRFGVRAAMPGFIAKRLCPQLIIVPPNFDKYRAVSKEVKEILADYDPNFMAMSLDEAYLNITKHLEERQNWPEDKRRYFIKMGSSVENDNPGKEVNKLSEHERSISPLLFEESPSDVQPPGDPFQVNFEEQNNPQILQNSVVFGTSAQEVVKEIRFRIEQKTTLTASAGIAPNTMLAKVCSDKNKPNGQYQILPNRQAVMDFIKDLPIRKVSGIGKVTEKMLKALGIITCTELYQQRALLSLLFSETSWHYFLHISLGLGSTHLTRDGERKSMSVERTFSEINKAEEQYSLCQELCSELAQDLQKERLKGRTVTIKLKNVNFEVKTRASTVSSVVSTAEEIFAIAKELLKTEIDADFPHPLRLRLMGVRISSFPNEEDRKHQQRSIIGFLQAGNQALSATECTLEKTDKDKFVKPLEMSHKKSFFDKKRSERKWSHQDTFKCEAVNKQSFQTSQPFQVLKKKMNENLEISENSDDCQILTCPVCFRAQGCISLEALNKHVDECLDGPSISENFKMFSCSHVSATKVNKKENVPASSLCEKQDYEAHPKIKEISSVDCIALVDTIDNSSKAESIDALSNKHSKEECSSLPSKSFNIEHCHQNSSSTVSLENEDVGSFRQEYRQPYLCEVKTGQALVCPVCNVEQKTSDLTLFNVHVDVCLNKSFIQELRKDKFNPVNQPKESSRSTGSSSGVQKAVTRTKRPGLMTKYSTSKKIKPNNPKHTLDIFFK
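Inhibition of 10 nM Pol kappa is measured by a fluorescent read-out at 0 and 10 min following addition of 50 nM substrate (final), with a 15-min room-temperature compound preincubation.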
FEN1 inhibitor: inhibitors of human flap endonuclease 1. P39748. Recombinant FEN1 flap cleavage, fluorescence, 15 min. AID 588795. 390,000 compounds, 0.35% hits. Potency, µM (doses to about 114 µM), inactives show at the top dose activity change, negative = inhibition, usual class: inhibitors; further: potency means the concentration at half of the fitted maximal effect; on the % scale 0 is the no-effect control and ±100 the full control effect; nearly all actives have a fitted effect of over 65% in size
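Potency values derive from four-parameter Hill fits of normalized qHTS data. The reaction used 10 nM FEN1 preincubated 15 min at room temperature with compound, then 50 nM DNA substrate, read at 0 and 15 min.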
POLI inh: blocks human DNA polymerase iota activity; Q9UNA4; Pol iota fluorescent replication assay, 10 min; Potency, µM (top dose mostly 115 µM), for the others: at the highest dose activity, negative = inhibition, hits mostly inhibitors; 390,000 compounds, 1% hits; AID 588590; further: potency means the concentration at half of the fitted maximal effect
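Pol iota at 10 nM preincubated 15 min with compounds at room temperature; reaction started with fluorescent substrate, 50 nM final. Fluorescence read kinetically at 0 and 10 min; buffer-only wells as negative control.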
GALK confirm: confirmation of human galactokinase (GALK) inhibitors | shares compounds with Pol eta inh-1 | purified GALK, Kinase-Glo ATP depletion luminescence | Potency, µM (series often up to 115 µM), for inactives: at the highest dose activity, negative = inhibition, most hits filed as inhibitors | 150 compounds, 70% hits | AID 2015
Redox cycling: generates H2O2 by redox cycling, flagging GALK artifacts; Potency, µM (titrated, usually from 115 µM), inactives show top-dose activity change, negative = H2O2 signal, usual class: inhibitors; 150 compounds, 40% hits; AID 2035; shares compounds with Pol eta inh-1; Phenol red-HRP H2O2 redox cycling, absorbance 600 nm
HEK293 viability: reduces HEK-293 cell viability in GALK counter-screen | shares compounds with Pol eta inh-1 | HEK-293 viability, ATP luminescence (CellTiter-Glo), 24/48 h | Potency, µM (series often up to 46.1 µM), inactives show at the top dose activity change, negative = cytotoxicity, usual class: inhibitors | 170 compounds, 10% hits; further: potency means the concentration at half of the fitted maximal effect; on the % scale 0 is the no-effect control and ±100 the full control effect
Pol kappa inh-2: Pol kappa (human) inhibition, cherry-pick confirmation; Potency, µM, actives largely listed as inhibitors; purified Pol-kappa, fluorescent strand-displacement substrate; shares compounds with Pol eta inh-1; 920 compounds, 76% hits; further: potency means the concentration at half of the fitted maximal effect
Pol eta inh-2: confirmation of human DNA polymerase eta inhibitors | 2,600 compounds, 64% hits | Potency, µM, hits mostly inhibitors | AID 720502 | Pol eta primer extension, TAMRA/BHQ fluorescence, 10 min | shares compounds with Pol eta inh-1; further: potency means the concentration at half of the fitted maximal effect
Numbers without * were called inactive; ? = inconclusive; . = no result given; [ ] = remark or other dose. A selection: hits, their analogues and other compounds. The true share with any hit is near 2.4%. The call rests on the fitted dose curve; in most records, active means well fitted curve in the direction sought with a large enough effect; inconclusive means small, poorly fitted or top-dose-only effect, or another doubt; inactive means no such curve, though single readings can be large; an effect the other way counts as inactive or inconclusive.

SMILES	Pol beta inh	WRN helicase inh	Pol eta inh-1	Pol kappa inh-1	FEN1 inhibitor	POLI inh	Pol eta inh-2	others
C/C(=N\NC(=O)c1cc(O)ccc1O)c1cccc(NC(=O)c2cccc(Cl)c2)c1	?	-20%[11.6 µM]	?	79µM*	?	?	?
Cc1ccc(NC(=O)CSc2nc(-c3ccco3)nc3cc(=O)[nH]n23)c(Cl)c1	50µM*	-9%[11.6 µM]	45µM*	?	-21%	40µM*	48*
O=C(N=Nc1c(O)[nH]c2ccc(F)cc12)c1ccc(NS(=O)(=O)c2cccs2)cc1	.	0%	?	-8%	-24%	20%	.
COc1ccc(CCn2c3c(c(=O)[nH]c2=S)CN(c2ccccc2)CN3)cc1OC	.	.	.	-24%	-19%	13%	.
Cc1cccc(NC(=O)CCc2nnc3ccc(NCc4ccco4)nn23)n1	?	-7%[11.6 µM]	25µM*	1%	-1%	36%	76*
O=C(Nc1ccc(F)cc1F)c1cc(-c2ccco2)nc2ccccc12	5%	-31%	1%	-11%	5%	19%	.
O=C(Nc1ccc(F)cc1)c1ccc2c(c1)NC(=O)c1ccccc1S2	10%	.	-13%	3%	21%	50%	.
Cc1cc(C)cc(-n2cccc2/C=C2/C(=N)N3C(=NC2=O)SN=C3S(C)(=O)=O)c1	45µM*	-11%[11.6 µM]	40µM*	-10%	-6%	?	?
CC(=O)N[C@@H](CCC(=O)O)C(=O)O	.	.	.	4%[19.4 µM]	.	.	.
Cc1cc(C2(c3ccc(O)c(C)c3)OC(=O)c3ccccc32)ccc1O	35µM*	-36%[57.1 µM]	?	-35%	-14%	?	?
C=CCn1c(=O)[nH]c2cc(C(=O)N3CCN(c4cc(C)ccc4C)CC3)ccc2c1=O	7%	6%	5%	-5%	-6%	6%	.
O=S(=O)(c1cccc(C(F)(F)F)c1)N1CCN(c2nc(-c3ccccc3)nc3ccccc23)CC1	.	.	.	-6%	7%	-25%	.
NNc1nccc(Nc2ccccc2C(=O)O)n1	?	?	13µM*	?	-23%	?	?
COc1ccccc1NC(=O)c1cnc(SCC(=O)N2CCCc3ccccc32)n(C)c1=O	2%	.	-6%	-3%[60.1 µM]	-12%	41%	.
COc1ccc(N=C2S/C(=C\c3ccc(OC(C)C(=O)O)c(OC)c3)C(=O)N2CCc2c[nH]c3ccccc23)cc1 (stereo unspecified)	35µM*	-12%	32µM*	?	?	?	.	GALK confirm=42µM*;Redox cycling=-5%;HEK293 viability=10%
O=C(CSCC(=O)NCc1ccco1)NCc1ccco1	0%	-7%	-2%	-3%[60.1 µM]	-4%	12%	.
O=c1c(C(c2c(O)nc3n(c2=O)CCS3)c2cccc3ccccc23)c(O)nc2n1CCS2	?	?	22µM*	40µM*	-4%	?	?
CCc1cccc(NC(=O)CSC2=Nc3ccccc3N=C(c3ccc(F)cc3)C2)c1	-4%	.	-13%	-13%[60.1 µM]	-1%	-6%	.
O=C(Nc1ccc(S(=O)(=O)Nc2nccs2)cc1)/C(=C/c1ccccc1Cl)NC(=O)c1ccccc1	-1%	-26%[57.1 µM]	?	-25%	?	-13%	?
COc1ccc(-n2c(C)cc(/C=C3\C(=N)N4N=C(CC(=O)N5CCOCC5)SC4=NC3=O)c2C)c(OC)c1	?	-23%	40µM*	?	7%	45µM*	?
O=C(COc1ccccc1)Nc1ccc(S(=O)(=O)NCc2ccco2)cc1	45µM*	-32%[57.1 µM]	18µM*	?	2%	?	?
COc1ccc(OC)c2c(=O)cc(C(=O)O)[nH]c12	-26%	-26%	-10%	-1%	1%	159%	.
CC(=O)NCCNC(=O)c1ccc(CSc2ccc(Cl)cc2)cc1	17%	5%	-4%	-3%	-2%	2%	.
CCOC(=O)C1CCN(c2cc3c(cc2NC(=O)c2ccccc2)n(C)c(=O)n3C)CC1	5%	0%	-10%	11%	12%	34%	.
CC(C)c1nc(Nc2nc3ccccc3o2)nc2c1CCCC2	.	.	.	.	.	.	.	HEK293 viability=-29%
SMILES	Pol beta inh	WRN helicase inh	Pol eta inh-1	Pol kappa inh-1	FEN1 inhibitor	POLI inh	Pol eta inh-2	others
O=C(CSc1nc2ccccc2[nH]1)NC1CCCC1	14µM*	?	40µM*	?	-4%	?	?
CCOC(=O)C1CCN(c2nc(N)c3c(N)nc(SCC(=O)O)cc3c2C#N)CC1	28µM*	45µM*	7.1µM*	35µM*	45µM*	25µM*	.	GALK confirm=67µM*;Redox cycling=19µM*;HEK293 viability=-14%
CCOC(=O)c1cc2c(=O)n3ccccc3nc2n(Cc2ccco2)c1=NC(=O)c1ccc(C)c(C)c1	-20%	.	-13%	-23%	-20%	?	.
O=C(O)CCN1CC2([N+](=O)[O-])C=CC(=O)C([N+](=O)[O-])(C1)C2CC(=O)c1ccccc1 (stereo unspecified)	28µM*	-18%[11.6 µM]	18µM*	?	1%	?	30*	Pol kappa inh-2=17*
Cc1ccc(N=C2NC(=O)/C(=C/C=C/c3ccco3)S2)cc1	22µM*	35µM*	10µM*	20µM*	50µM*	3.2µM*	67*
C/C=C\C=C/C(=O)Nc1cccc(C2=NOC3(C2)C[C@@H](C(N)=O)N(C(=O)C2(C)CC2)C3)c1 (stereo partly specified)	29%	-9%[11.6 µM]	?	-13%	-14%	45µM*	67*
O=C(O)c1cccc(S(=O)(=O)N2CCC(n3nnc4cc(C(F)(F)F)ccc43)CC2)c1	46%	-13%	3%	-14%	-19%	61%	.	GALK confirm=?;Redox cycling=-25%;HEK293 viability=2%
Cc1[nH]c2ccc(C(=O)O)cc2c1C	7%	-3%	-5%	-6%	9%	?	.
